These results are taken from PubChem BioAssay AID441 (NMMLSC, 2006).

One may read the inhibition as the relative decrease from the control value, in per cent.

Each structure is given as a SMILES string. Out of some 24,000 compounds screened, about 70 (0.3%) were called active. This excerpt belongs to a sample that is enriched for actives. Values without a mark were called inactive. Rule as the data show it: active = inhibition above about 30%; inconclusive = no clear call, values can overlap the other calls; inactive = below that.

Sequence of N-formyl peptide receptor 2 (Homo sapiens) (P25090 whole entry, looked up): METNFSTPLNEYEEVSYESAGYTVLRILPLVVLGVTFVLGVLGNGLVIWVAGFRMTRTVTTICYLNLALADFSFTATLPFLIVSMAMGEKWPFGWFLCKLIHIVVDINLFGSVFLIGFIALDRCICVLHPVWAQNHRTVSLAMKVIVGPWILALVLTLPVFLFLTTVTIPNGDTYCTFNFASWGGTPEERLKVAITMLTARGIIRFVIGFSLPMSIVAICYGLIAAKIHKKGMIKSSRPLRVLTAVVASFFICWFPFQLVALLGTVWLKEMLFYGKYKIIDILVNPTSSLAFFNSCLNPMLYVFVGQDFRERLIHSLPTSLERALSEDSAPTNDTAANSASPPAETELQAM

This test has as its target N-formyl peptide receptor 2 (Homo sapiens) (UniProt P25090). The experiment in a line: human FPRL1 ligands by binding competition, primary screen, cell-based, FPR counter-screen, flow cytometry (AID 441).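 Also: 0% = buffer alone and 100% = receptor blocker peptide.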 Particulars: FPRL1-expressing cells, fluorescent ligand binding inhibition, active compounds read high, concentration not given here. A general note: Counterscreens check selectivity or assay interference.
With `CCOc1ccc2c(=O)c(-c3ccc4c(c3)OCCCO4)c(C)oc2c1`, the inhibition is -9.1%.

With `CN1C(=O)c2ccccc2C(C(=O)NCCCN2CCCC2)C1c1c[nH]c2ccccc12` (stereo not given), the inhibition is -4.5%.

For `C[N+](C)(C)CCOP(=O)([O-])OC[C@H](O)CO`, the inhibition was 5.6%.

As for `O=C1CC(c2cccc(F)c2)C2=C(CCCC2=O)N1` (stereo not given), the inhibition was 4.1%.

As for `Cn1c(=O)cc(SCC(=O)N2CCN(C(=O)c3ccco3)CC2)c2ccccc21`, the inhibition is -1.6%.

Consider `O=C(NCc1ccco1)c1cccn2c(=O)c3cc(Br)ccc3nc12`, for which the inhibition was -9.9%.

Regarding `CCCS(=O)(=O)Nc1c(C(=O)O)[nH]c2ccccc12`, the inhibition is 2.1%.

`Brc1cnc(N2CCCC2)nc1N1CCCCC1`: the inhibition was 0.1%.

Turning to `CCOc1ccccc1C1CC(c2ccccc2)Nc2nc(N)nn21` (stereo not given), the inhibition is 0.2%.

Regarding `CCOC(=O)c1cnc(-n2nc(C)cc2C)nc1Nc1cccc(C(C)=O)c1`, the inhibition was 9%.

As for `COc1cc2ccccc2cc1C(=O)Nc1ccc(S(=O)(=O)Nc2cc(C)on2)cc1`, the inhibition was 1.4%.

Regarding `CCOC(=O)c1oc2c(CN3CCN(C)CC3)c(O)ccc2c(=O)c1-c1ccc(Br)cc1`, the inhibition is -3%.

As for `CCC1=C(C(=O)OC)C(c2cc(OC)ccc2OC)C(C#N)=C(N)O1` (stereo not given), the inhibition is -1.1%.

Take `CC(C)Cc1cc(C(=O)Nc2cc(Br)ccc2O)no1`: the inhibition is -1.4%.

For `Cn1c(=O)[nH]c(=O)c2c1nc(CN(Cc1ccccc1)Cc1ccccc1)n2CCN1CCOCC1`, the inhibition is -0.1%.

Turning to `COC(=O)[C@H](C(C)C)n1c(C)c(C(C)=O)c(C(C)=O)c1C`, the inhibition is 31.1% (active).

In the case of `O=C(COC(=O)C12CC3CC(CC(C3)C1)C2)NCc1ccco1`, the inhibition was 0.4%.

Regarding `COc1ccc(C2/C(=C(/O)c3ccccc3)C(=O)C(=O)N2c2ncccn2)cc1OC` (stereo not given), the inhibition was -2.7%.

For the compound `COc1ccc(S(=O)(=O)NC2(C(F)(F)F)N=C3SCCN3C2=O)cc1` (stereo not given), the inhibition was 0.8%.

For `CCN1C(=O)/C(=C2/Sc3ccccc3N2CCCS(=O)(=O)O)SC1=S`, the inhibition is 5.6%.

Consider `O=C1CC(c2ccccc2)CC(O)=C1C=NCCN1CCOCC1` (stereo not given), for which the inhibition was 1.2%.

Turning to `CN(C)S(=O)(=O)c1ccc(Oc2ccc(S(=O)(=O)N(C)C)cc2)cc1`, the inhibition was 0.3%.

Regarding `O=C(O)Cc1ccc(NC(=O)C2CCCCC2C(=O)O)cc1` (stereo not given), the inhibition was -3.1%.

In the case of `Cc1c2cnn(-c3ccccc3)c(=O)c2c(C)n1CCCC(=O)N1CCN(C)CC1`, the inhibition is 0%.

With `Cc1ccc(S(=O)(=O)n2nc(OC(=O)C(C)(C)C)cc2N)cc1`, the inhibition is -2.2%.

With `O=C(CN1CCN(c2ccccc2F)CC1)c1ccc2c(c1)OCO2`, the inhibition is -9.1%.

For `CCOC(=O)C1CCN(C(=O)C2CCN(S(=O)(=O)c3c(C)noc3C)CC2)CC1`, the inhibition is 10.6%.

`CC1=C(C(=O)Nc2ccccc2)C(c2cccs2)C(C#N)=C(SCC#N)N1` (stereo not given): the inhibition was -2.4%.

For the compound `CCOC(=O)CNC(=O)CN1C(=O)CCSc2ccccc21`, the inhibition is -6.4%.

With `CCOC(=O)N1CCC(Nc2c(NCCN3CCN(c4cccc(Cl)c4)CC3)c(=O)c2=O)CC1`, the inhibition was 8%.

As for `O=C(Nc1ccccc1)N(Cc1cccnc1)Cc1ccco1`, the inhibition was 3.6%.

As for `O=C(NCc1cccs1)c1ccc2c(c1)ncn2C1CCCC1`, the inhibition is 2.8%.

As for `CCOC(=O)c1cc2cc(-c3c(C(=O)OCC)oc4cc(O)cc(O)c4c3=O)ccc2o1`, the inhibition is 1.4%.

For `CCOC(=O)c1ccc2[nH]c(C)c(CN3CCN(C)CC3)c(=O)c2c1`, the inhibition was -3.9%.

Take `COc1ccc(CCNC(=O)c2ccc3c(c2)NC(=O)C(N2CCOCC2)S3)cc1OC` (stereo not given): the inhibition was 0.3%.

Turning to `CCOC(=O)c1nnn(-c2nonc2OC)c1-c1ccccc1`, the inhibition was 5.9%.

In the case of `CC1Cc2nc(SCC(=O)Nc3ccccc3F)n(C)c(=O)c2S1` (stereo not given), the inhibition was -4.6%.

Turning to `COc1cccc(OCC(O)CN2CCN(CCO)CC2)c1` (stereo not given), the inhibition is 2.6%.

In the case of `COc1ccc(CC(=O)Nc2ccc(-c3nnc(-c4ccc(C)cc4)o3)cc2)cc1`, the inhibition is 51.1% (active).

`CCOC(=O)n1c(SCC(=O)N(CC)CC)nc2ccccc21`: the inhibition was -1.8%.

As for `CCOC(=O)c1nc(-c2ccc3c(c2)OCO3)[nH]c1C`, the inhibition is -7.4%.

Regarding `O=C(NCCCN1CCN(Cc2ccccc2)CC1)C1CCN(S(=O)(=O)N2CCCC2)CC1`, the inhibition was 2%.

Regarding `COc1ccc(-c2noc(-c3cccc(OC)c3OC)n2)cc1OC`, the inhibition was -2.6%.

Regarding `CCOC(=O)c1cn(CC(=O)Nc2ccc(C(C)C)cc2)nn1`, the inhibition is 1.8%.

For `COCCCN(C(=O)Cn1ncc2c(=O)oc3ccc(C)cc3c21)C(C)c1ccncc1` (stereo not given), the inhibition is -4.1%.

Consider `O=C(CCN1C(=O)c2ccncc2C1=O)Nc1ccc2c(c1)OCCO2`, for which the inhibition was 9.6%.

On to `O=C(O)C1CCCCC1C(=O)Nc1ccc(Cl)cc1` (stereo not given), for which the inhibition was -0.4%.

In the case of `COc1cccc(NC(=O)C2CCCN2C(=O)OCc2ccccc2)c1` (stereo not given), the inhibition was 0.3%.

As to `Fc1ccccc1C(c1nnnn1Cc1ccc2c(c1)OCO2)N1CCN(Cc2ccccc2)CC1` (stereo not given), the inhibition is 10.3%.

Take `CCN(CCCNC(=O)C1CCN(S(=O)(=O)c2cnc[nH]2)CC1)c1ccccc1`: the inhibition is -1.3%.

Consider `O=C(CC(NCCN1CCOCC1)C(=O)O)Nc1cccc(Cl)c1` (stereo not given), for which the inhibition was 4.9%.

As for `O=C1NC(c2ccncc2)Nc2sc3c(c21)CCCC3` (stereo not given), the inhibition is 0.8%.

For `O=C(Cn1cnc2c(nnn2Cc2ccc(F)cc2)c1=O)NCc1ccc2c(c1)OCO2`, the inhibition was -2.3%.

Consider `CCCCOc1ccc(C(=O)NCc2ccco2)cc1`, for which the inhibition was -9.3%.

As for `CCN(CC)CCNC(=O)C1c2ccccc2C(=O)N(C)C1c1cn(C)c2ccccc12` (stereo not given), the inhibition was 9.3%.

As for `O=C(Cn1nc(Cc2cccnc2)c2ccccc2c1=O)NCC1COc2ccccc2O1` (stereo not given), the inhibition was -7.3%.

For `Cc1ccc(Nc2cc(=O)n(C3CCCCC3)c(=O)[nH]2)cc1C`, the inhibition is -0.5%.

Consider `CCOC(=O)c1oc2ccccc2c1NC(=O)c1cccs1`, for which the inhibition is -9.1%.

Turning to `Cc1nc2ncnn2c(C)c1CCC(=O)N1CCN(C(=O)c2ccco2)CC1`, the inhibition is -3.3%.

`COc1ccccc1C(=O)NCCn1cc(SCC(=O)NCc2ccco2)c2ccccc21`: the inhibition is 2.6%.
